Assay outcomes as filed in PubChem BioAssay.
FBW7 act: human FBW7 E3 ligase activation, primary screen | Q969H0 | AlphaScreen FBW7–phospho-cyclin E peptide binding, activator screen | normalized activity (activation), % at 26.1 µM | 650,000 tested, 0.13% active | AID 1259310; in the data active = normalized activity above about 1.9%;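 note: purified mutant Fbw7 with reduced substrate affinity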
GPR151 ag: activators of human GPR151; Q8TDV0; PathHunter beta-arrestin GPR151 cells, luminescence; activation, % at 11.2 µM; 650,000 tested, 1% active; in the data active = activation above about 4.9%;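 note: 0% = median of compound wells and 100% = cells with positive control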
Target sequence (Q8TDV0 whole entry, looked up): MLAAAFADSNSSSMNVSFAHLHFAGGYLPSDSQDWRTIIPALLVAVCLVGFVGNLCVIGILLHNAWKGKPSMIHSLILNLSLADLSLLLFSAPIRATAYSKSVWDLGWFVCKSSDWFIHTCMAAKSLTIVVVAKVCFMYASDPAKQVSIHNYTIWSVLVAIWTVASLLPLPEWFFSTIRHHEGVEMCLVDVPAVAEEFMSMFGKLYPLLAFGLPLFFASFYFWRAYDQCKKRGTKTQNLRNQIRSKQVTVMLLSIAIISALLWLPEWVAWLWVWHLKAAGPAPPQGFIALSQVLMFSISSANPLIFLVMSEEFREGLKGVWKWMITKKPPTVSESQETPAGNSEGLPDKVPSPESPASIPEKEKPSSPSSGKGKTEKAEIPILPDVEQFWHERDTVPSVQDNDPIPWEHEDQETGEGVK
MITF primary: blocks human microphthalmia-associated transcription factor | O75030 | AlphaScreen MITF homodimerization, bead proximity signal | inhibition, % at 2.6 µM | 650,000 tested, 0.91% active; in the data active = inhibition above about 50%;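 note: 0% = vehicle wells with protein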
TEAD-YAP inh: TEAD-YAP interaction inhibition; AID 1259422; 640,000 tested, 1.4% active; HEK-TIYL cells, TEAD-Gal4/YAP UAS-luciferase luminescence; inhibition, % at 9.12 µM; in the data active = inhibition above about 32%;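 note: 0% = median of test compound wells and 100% = reference inhibitor wells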
* marks the source's active call; other numbers are inactive results. The list is not random: actives were taken first. Their share in the collection is about 3.4%.

SMILES	FBW7 act	GPR151 ag	MITF primary	TEAD-YAP inh
Cc1cccc(N2CCN(C(=O)c3ccccc3)CC2)c1C	0.2	0.8	23.9	13.9
CCOC(=O)c1ccc(NC(=O)c2ccc(Cl)c(S(=O)(=O)N3CCOCC3)c2)cc1	-0.1	3.1	10.9	72.6*
COc1cc(CN(C)CCN(C)C)cc2c1OCO2	-0.2	-0.7	6.8	5.5
CCCN(CCO)Cc1cccc2ccccc12	-0.2	1.5	-4.2	-3.0
COC(=O)c1cccc(OCC(O)Cn2c(C)nc3ccccc32)c1 (configuration not stated)	0.0	1.2	4.9	39.1*
CN(C)CCNC(=O)c1ccc2c(Cl)c3c(nc2c1)CCCC3	-0.1	0.4	-1.6	-10.5
COc1ccc(CNCc2cc(OC)c(OC)c(OC)c2)cc1C	0.0	0.8	51.1*	-0.6
CCOC(=O)/C(=C/c1ccc(Br)cc1)c1nnc(N)s1	0.3	2.4	14.5	39.9*
Cc1ccc(N(C(=O)c2ccc(Cl)cc2Cl)c2nc(C(F)(F)F)c(-c3ccc(Cl)cc3)s2)c(C)c1	-0.2	2.2	3.5	6.7
COc1cccc(CNC(=O)Nc2ccc(-c3cn[nH]c3)cc2N(C)CCO)c1	-0.1	-1.2	40.4	54.1*
CCN(Cc1ccccc1)S(=O)(=O)c1cc(C(=O)Nc2ccc(C)c(F)c2)ccc1F	0.1	2.5	-6.2	57.1*
NC1=NC(=Nc2ccc(N3CCOCC3)cc2)c2ccccc21	-0.4	-0.3	-12.1	47.8*
Cc1ccc(N2CCN(C(=O)Nc3ccccc3)CC2)nn1	0.1	-0.9	0.1	-2.7
CCN(CC)S(=O)(=O)c1ccc(N/N=C/c2ccc(O)c(OC)c2)nc1	-0.1	1.6	7.5	-5.8
COC(=O)c1ccc(C2Nc3ccccc3C(=O)N2c2cc(C)cc(C)c2)cc1 (configuration not stated)	0.2	-1.5	6.5	2.0
CCN(CC)C(=O)C1CCCN(c2nc(N)c3ncn(-c4ccccc4)c3n2)C1 (configuration not stated)	-0.1	-1.9	-12.6	45.9*
CCN(CC)C(=O)C1CCCN(c2nc(NCCN(C(C)C)C(C)C)c3ncn(-c4ccccc4)c3n2)C1 (configuration not stated)	0.0	-0.9	6.5	41.4*
O=C(O)c1cccc2c1NC(c1ccccc1[N+](=O)[O-])C1CC=CC21 (configuration not stated)	-0.3	0.0	66.5*	-0.5
OC(COc1ccccc1)CN1C2=NCCCN2c2ccccc21 (configuration not stated)	2.1*	1.0	11.1	-3.8
CCOc1ccccc1OCC(=O)N/N=C/c1ccccc1O	-1.7	0.4	-5.8	58.7*
Cc1ccc(-c2cc(C(=O)N/N=C/c3cc(Br)ccc3O)n[nH]2)o1	-0.2	2.4	27.0	44.6*
CCOC(=O)c1[nH]c(C)c(C(=O)Nc2ccc(OC)cc2OC)c1C	0.0	1.5	5.6	44.3*
COc1cc2nc(-c3cccc(C)c3)nc(Nc3ccc(OCCN4CCCCC4)cc3)c2cc1OC	0.2	-1.4	-6.8	-0.5
O=c1[nH]c(/C=C2\C=Nc3ccc(Br)cc32)c(O)n1Cc1ccccc1F	-0.2	0.0	4.8	4.4
O=C(/C=C/Nc1ccc([N+](=O)[O-])cc1Br)c1ccccc1	0.1	-0.8	7.2	42.7*
SMILES	FBW7 act	GPR151 ag	MITF primary	TEAD-YAP inh
N#CC1=C(N)Oc2n[nH]c(-c3ccc(Cl)cc3)c2C1c1cccc(O)c1 (configuration not stated)	0.0	3.1	-0.3	4.2
O=C(Nc1ccc(S(=O)(=O)Nc2ncccn2)cc1)C(Cc1ccccc1)N1C(=O)C2CCCCC2C1=O (configuration not stated)	-0.1	0.9	3.5	-11.7
CCOC(=O)c1sc(NC(=O)c2ccco2)c(SC#N)c1C	-0.1	-1.1	5.4	34.4*
O=C(CSc1nncs1)Nc1ccc(OCc2ccccc2)cc1	11.6*	3.6	-14.9	-21.9
c1ccc(-n2ncc3c(Nc4cccc5c4CCCC5)ncnc32)cc1	-0.1	3.9	4.6	-1.3
COc1ccc(C(=O)Nc2ccccc2C(=O)NCCCC(=O)O)cc1	2.0*	0.5	13.4	-8.6
Oc1ccc(/C=N/NC(=S)Nc2cccnc2)c(O)c1O	-1.2	-0.8	84.0*	-6.4
Nc1cc2c(cc1S(=O)(=O)O)C(=O)c1ccccc1C2=O	0.1	-6.7	18.4	-11.4
CC(=O)c1ccc(C(=O)Nc2ccccc2-c2nc3ccccc3[nH]2)cc1	-0.1	1.0	-12.4	-1.5
COc1cc(NC(=O)CSc2ccc(C(=O)O)cn2)cc(OC)c1	0.1	0.3	-0.8	-10.7
CCOCCOC(=O)C1=C(C)NC2=C(C(=O)CC(C)(C)C2)C1c1cc([N+](=O)[O-])ccc1Cl (configuration not stated)	-0.2	-0.9	-4.3	-0.6
Cc1cc(C)c2c(n1)sc1c(=O)[nH]nnc12	-0.1	2.2	8.4	-1.9
CCCOC(=O)c1ccc(NC(=O)c2ccc(C(C)(C)C)cc2)cc1	-0.1	-0.2	11.5	-57.9
O=C(Nc1cc(=O)[nH]c(=O)[nH]1)c1cc(Cl)ccc1Cl	-0.1	0.9	6.6	51.8*
CCCCNc1ncnc2oc(-c3ccc(OC)cc3)c(-c3ccc(OC)cc3)c12	1.0	-1.0	3.1	-6.8
O=C(O)c1ccc2c(c1)C(=O)N(c1cc(C(F)(F)F)ccc1Cl)C2=O	-0.1	0.5	-13.4	-6.8
O=C(COc1ccccc1)Nc1ccc(N2CCC(NCCN3CCNC3=O)CC2)cc1	-0.1	0.3	1.0	9.1
CCN(CC)S(=O)(=O)c1ccc2[nH]c3nc(SCc4cccnc4)nnc3c2c1	-0.1	1.6	8.0	37.4*
COc1ccc(/C=C2\C=C(c3ccccc3)N(c3ccc(C)cc3C)C2=O)cc1	0.6	0.0	26.6	45.4*
S=C(NCCc1ccccc1)N/N=C/c1ccccn1	-0.4	-1.7	37.7	80.5*
COC(=O)c1c(OCCCN(C)C)cc(=O)n2c1CCN(C(=O)CCC(C)C)CC2	-0.1	1.5	2.2	-6.4
CC(C)N(CCNc1ncnc2c1nc(Nc1ccncn1)n2C(C)C)C(C)C	-0.2	0.9	-21.8	-15.3
O=C(NCCC1=CCCCC1)c1ncn[nH]1	0.0	0.9	-0.9	-1.3
CCc1ccc(-c2nc(CSCC(=O)N3CCN(CC)CC3)c(C)o2)cc1	-0.2	0.1	-7.2	36.5*
Cc1ccc(S(=O)(=O)Cc2ccc(C(=O)N3CCN(c4ccccc4)CC3)o2)cc1	-0.2	-0.5	15.9	40.4*
O=C(CSc1nnc(-c2ccc3c(c2)OCO3)o1)Nc1ccc2[nH]c(=O)[nH]c2c1	4.6*	1.1	-30.2	0.4
